Measured values: PubChem BioAssay AID652015 (National Center for Advancing Translational Sciences (NCATS), 2013)
Records with an inconclusive call do not appear. Active and inactive are the calls of the source. The call rests on the fitted dose curve; in most records, active means well fitted inhibition curve with a large enough effect; inconclusive means small, poorly fitted or top-dose-only effect; inactive means no such curve, though single readings can be large or run the other way.

molecular target: Coelenterazine h 2-monooxygenase (Renilla reniformis) (UniProt P27652); assay: qHTS Assay for Inhibitors of Sea Pansy Luciferase from the GSK Published Protein Kinase Inhibitor Set; settings: purified Renilla luciferase, luminescence; series mostly up to 57.5 µM
Sequence (P27652 whole entry, looked up): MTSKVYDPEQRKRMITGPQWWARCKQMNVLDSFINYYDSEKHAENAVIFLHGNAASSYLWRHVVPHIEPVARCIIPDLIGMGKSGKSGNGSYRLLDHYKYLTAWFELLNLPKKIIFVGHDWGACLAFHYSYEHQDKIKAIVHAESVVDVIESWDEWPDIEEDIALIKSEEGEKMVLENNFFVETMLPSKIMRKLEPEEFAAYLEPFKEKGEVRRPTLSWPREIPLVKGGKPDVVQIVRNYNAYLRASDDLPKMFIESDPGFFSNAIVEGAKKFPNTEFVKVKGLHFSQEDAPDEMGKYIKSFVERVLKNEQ
Procedure, shortened: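 qHTS (roughly 60 uM down to 300 pM) against 1 nM Renilla luciferase, substrate coelenterazine h 5 uM, Tris acetate pH 7.5 buffer with NaCl, Tween-20 and BSA. Luminescence measured after an average 2 min incubation.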

Potency, inactive:
Cc1nnc(-c2ccc(C)c(-c3ccc(C(=O)Nc4cccc(C#N)c4)cc3)c2)o1
O=C(Nc1n[nH]c2nc(-c3ccco3)ccc12)C1CC1
O=C(Nc1n[nH]c2nc(-c3ccc(O)cc3)c(Br)cc12)C1CC1
O=S1CCN(Cc2ccc(-c3ccc4ncnc(Nc5ccc(OCc6ccccc6)c(Cl)c5)c4c3)o2)CC1
Fc1ccc(-c2nc3n(c2-c2ccncc2)CCS3)cc1
CS(=O)(=O)CCNCc1coc(-c2ccc3ncnc(Nc4ccc(OCc5ccccc5)cc4)c3c2)c1
CN(c1ccc(NC(=O)Nc2ccc(OC(F)(F)F)cc2)cc1)c1ccnc(Nc2cccc(S(N)(=O)=O)c2)n1
CS(=O)(=O)CCNCc1nc(-c2ccc3ncnc(Nc4ccc(F)c(Cl)c4)c3c2)cs1
CNC(=O)c1cncc(C=Cc2ccccc2C)c1
COC(=O)Nc1nc2ccc(S(=O)(=O)c3ccc(NC(=O)Nc4cc(C(F)(F)F)ccc4F)cc3)cc2[nH]1
O=C1N=c2ccc(N=Cc3c(O)[nH]c4ccccc34)cc2=N1
CS(=O)(=O)CCNCc1nc(-c2ccc3ncnc(Nc4ccc(OCc5cccc(C(F)(F)F)c5)cc4)c3c2)cs1
Clc1ccc(CNc2nccc(-c3cnn4ncccc34)n2)cc1
CNC(=O)c1cccc(C#Cc2cncnc2Nc2ccc(OCc3cccc(F)c3)c(Cl)c2)c1
CNC(=O)c1cc(-c2ccc(F)cc2)cc(-c2ccc(S(=O)(=O)N3CCCC3)cc2)c1N
CS(=O)(=O)CCNCc1ccc(-c2ccc3ncnc(Nc4ccc(OCc5cccc(C(F)(F)F)c5)cc4)c3c2)o1
CCOc1ccc2c(-c3ccnc(Nc4cccc(C(F)(F)F)c4)n3)cnn2n1
COc1cc(Nc2nccc(-c3cnn4ncccc34)n2)cc(OC)c1
CS(=O)(=O)CCNCc1ccc(-c2ccc3ncnc(Nc4ccc(OCc5cccc(F)c5)c(C(F)(F)F)c4)c3c2)o1
CCc1ccc(Oc2nccc(-c3c(-c4ccc(F)cc4)ncn3C3CCNCC3)n2)cc1
Cn1c(-c2nonc2N)nc2cnccc21
CC(C)c1ccc(Nc2nccc(-c3cnn4ncccc34)n2)cc1
Cc1ccc2c(-c3ccnc(Nc4ccc5c(c4)OCCO5)n3)c(-c3ccc(C(F)(F)F)cc3)nn2n1
N#Cc1c(NC(=O)c2ccc(F)cc2)sc2c1CCCC2
Cc1ccc2c(-c3ccnc(Nc4cccc(C(F)(F)F)c4)n3)c(-c3ccccc3)nn2n1
CCN1CCC(CC(=O)Nc2n[nH]c3nnc(-c4cccc(F)c4F)cc23)CC1
NC(=O)c1sc(-n2cnc3cc(C(F)(F)F)ccc32)cc1OCc1ccccc1Br
CS(=O)(=O)CCNCc1ccc(-c2ccc3ncnc(Nc4ccc(OCc5ccccc5)c(C(F)(F)F)c4)c3c2)o1
COc1cc(C=NNc2ncnc3c2cnn3Cc2ccccc2)ccc1O
c1ccc(Nc2ncc(-c3ccccc3)o2)cc1
CCCNc1cccc(-n2ncc3c(NN=Cc4ccncc4)ncnc32)c1
COc1cccc(-n2ncc3c(NN=Cc4ccc(F)cc4)ncnc32)c1
COc1ccc2cc(-c3c(-c4ccncc4)nc(-c4ccc(S(C)=O)cc4)n3C)ccc2c1 (centres undefined)
Nc1nc(-c2ccc(F)cc2)c(-c2ccc3ncccc3n2)s1
c1ccc(Oc2ccc(Nc3ncc(-c4ccccc4)o3)cc2)cc1
COc1cc(C)c(N(C)C(=O)CN(C)C)cc1Nc1nc(Nc2cccc(F)c2C(N)=O)c2cc[nH]c2n1
Fc1ccc(Oc2nccc(-c3c(-c4ccc(F)cc4)ncn3C3CCNCC3)n2)cc1
O=S1CCN(Cc2ccc(-c3ccc4ncnc(Nc5ccc(OCc6cccc(F)c6)c(Cl)c5)c4c3)o2)CC1
CC1(C)CC(n2cnc(-c3ccc(F)cc3)c2-c2ccnc(N)n2)CC(C)(C)N1
